# Bioassay records from PubChem.
# TGFb SMAD3 inh = blocks TGF-b signaling. HepG2 CAGA-GFP TGF-b/SMAD3 reporter, GFP fluorescence, 18 h; TGF-beta stimulated, 500 pg/mL final. 410,000 tested, 1.2% active. Potency, µM (doses to about 46.1 µM), without a hit: at the top dose activity, negative = inhibition, hits mostly inhibitors. AID 588855; further: potency means the concentration at half of the fitted maximal effect; on the % scale 0 is the no-effect control and ±100 the full control effect; nearly all actives have a fitted effect of over 65% in size
#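 Per well, imaged GFP fluorescence of HEPG2 CAGA-GFP cells gives the signal; cells get compound, then TGF-beta (500 pg/mL final), 18 h at 37 degrees C; %Activity versus -TGF-beta and +DMSO controls.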
# TDP1 cell noCPT = qHTS for Inhibitors of human tyrosyl-DNA phosphodiesterase 1 (TDP1): qHTS in cells in absence of CPT; DT40 Tdp1-/- hTDP1 cells, no CPT, ATP luminescence, 48 h; AID 686978, 2013; Potency, µM (doses to about 46.2 µM), inactives show at the top dose activity change, negative = growth inhibition, usual class: inhibitors; 420,000 tested, 15% active; further: potency means the concentration at half of the fitted maximal effect; on the % scale 0 is the no-effect control and ±100 the full control effect; nearly all actives have a fitted effect of over 55% in size
#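 Stably hTDP1-transfected Tdp1-null chicken DT40 cells were treated with library compounds minus camptothecin and grown for at least 48 hr at 37 °C, after which cellular ATP was quantified by luminescence.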
# HepG2 tox = counter-screen for TGF-b inhibitors: cytotoxicity in HepG2 cells. HepG2 CAGA-GFP viability, ATP luminescence, 18 h. Potency, µM (highest dose often 46.1 µM), for the others: at the highest dose activity change, negative = cytotoxicity, most hits filed as cytotoxic. 410,000 tested, 0.76% active. AID 588856; further: potency means the concentration at half of the fitted maximal effect
#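 CellTiter-Glo luminescence gave cytotoxicity after 18 hours at 37 degrees C. The cells were HepG2 CAGA-GFP in 1% FBS DMEM, stimulated with 500 pg/mL TGF-beta after compound addition. %Activity was normalised to no-cell wells (complete cell-killing) and DMSO (no toxicity), and curves were fitted and classified.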
# TDP1 cell CPT = DT40-hTDP1 cell growth loss with CPT; chicken DT40 Tdp1-/-;hTDP1 cells + 20 nM CPT, ATP luminescence, 48 h; 420,000 tested, 12% active; Potency, µM (series often up to 46.2 µM), for inactives: at the highest dose activity change, negative = growth inhibition, usual class: inhibitors; AID 686979; further: potency means the concentration at half of the fitted maximal effect; on the % scale 0 is the no-effect control and ±100 the full control effect; nearly all actives have a fitted effect of over 55% in size
#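 Chicken DT40 Tdp1-/- cells stably complemented with human TDP1 were seeded at 400 cells/well in medium containing 20 nM camptothecin, exposed to pin-transferred compounds, and grown at 37 °C for at least 48 hr. Viability was read as ATP luminescence.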
# TDP1 block = inhibitors of human tyrosyl-DNA phosphodiesterase TDP1; Q9NUW8; recombinant TDP1, AlphaScreen DNA substrate cleavage; Potency, µM (titrated, usually from 130 µM), without a hit: at the top dose activity change, negative = inhibition, usual class: inhibitors; 350,000 tested, 0.28% active; further: potency means the concentration at half of the fitted maximal effect; on the % scale 0 is the no-effect control and ±100 the full control effect; nearly all actives have a fitted effect of over 40% in size
# Target sequence (Q9NUW8 whole entry, looked up): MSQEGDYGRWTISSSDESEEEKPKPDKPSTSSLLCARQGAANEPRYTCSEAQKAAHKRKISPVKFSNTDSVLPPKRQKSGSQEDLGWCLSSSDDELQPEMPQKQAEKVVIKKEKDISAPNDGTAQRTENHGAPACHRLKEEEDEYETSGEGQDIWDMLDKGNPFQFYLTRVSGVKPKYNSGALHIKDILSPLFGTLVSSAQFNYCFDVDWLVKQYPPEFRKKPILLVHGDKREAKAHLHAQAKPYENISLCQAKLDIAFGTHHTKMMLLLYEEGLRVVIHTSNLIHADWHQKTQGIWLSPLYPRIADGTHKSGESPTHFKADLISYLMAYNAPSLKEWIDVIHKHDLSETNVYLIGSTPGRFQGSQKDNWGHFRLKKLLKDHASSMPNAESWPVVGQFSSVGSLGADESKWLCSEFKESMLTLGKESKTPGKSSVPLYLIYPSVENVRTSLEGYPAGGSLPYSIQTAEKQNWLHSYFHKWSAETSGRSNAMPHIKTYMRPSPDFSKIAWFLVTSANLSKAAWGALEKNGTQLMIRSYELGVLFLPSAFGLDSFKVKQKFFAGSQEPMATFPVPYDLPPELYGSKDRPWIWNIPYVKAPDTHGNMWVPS
#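 E. coli-derived human Tdp1, 1 nM final. Cpd preinc 15 min RT; substrate 15 nM final, 5 min RT; AS bead mix 10 ug/ml final, 10 min RT. Signal loss = tyrosine-FITC cleavage. No-enzyme wells = max signal.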
# IL-1B inflam inh = inflammasome signaling inhibition, IL-1 beta readout. activity change, % at 57.5 µM. THP-1 LPS/ATP IL-1B secretion, AlphaLISA, 16 h; active compounds read low. 360,000 tested, 4.7% active; in the data active means activity change below about -50%; inconclusive means mostly about -30% to -49%; further: on the % scale 0 is the no-effect control and ±100 the full control effect
#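 Secreted IL-1B measured by AlphaLISA bead assay after 16 h compound exposure of THP-1 cells; compounds (final up to 57.5 uM) added 1 h before LPS (250 ng/mL) and ATP (1.25 mM) stimulation; lower signal means less secretion.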
# Active calls of the source: *; ? = inconclusive; / = no result given; ! = not confirmed by another sample; [ ] = remark or other dose. Only some compounds are listed: those with a hit (about 18% of all), similar ones and a draw of the others. Unless noted, the call rests on the fitted dose curve; in most records, active means well fitted curve in the direction sought with a large enough effect; inconclusive means small, poorly fitted or top-dose-only effect, or another doubt; inactive means no such curve, though single readings can be large; an effect the other way counts as inactive or inconclusive.
SMILES,TGFb SMAD3 inh,TDP1 cell noCPT,HepG2 tox,TDP1 cell CPT,TDP1 block,IL-1B inflam inh
CC(C)CC(NP(=O)(O)O[C@@H]1O[C@@H](C)[C@H](O)[C@@H](O)[C@H]1O)C(=O)NC(Cc1c[nH]c2ccccc12)C(=O)O (stereo partly specified),/,/,/,/,7%[56.1 µM],/
Cc1cccc(CN2CCCC(C(=O)c3ccc(C(F)(F)F)cc3)C2)n1 (stereo unspecified),?,18µM*,-32%,?,-1%,17
Cc1cc(N2CCOCC2)nc2ccc(NC(=O)CCC(=O)N3CCC4(CC3)OCCO4)cc12,-20%,-20%,-10%,-3%,3%,3
CCCc1ccc(OCC(=O)Nc2ccc(Cl)cc2C(=O)c2ccccc2)cc1,-5%,-20%,2%,-19%,0%[12.3 µM],/
COC(=O)C1C(C(=O)O)C2(Cl)C(Cl)=C(Cl)C1(Cl)C2(Cl)Cl (stereo unspecified),-17%,-13%,-7%,3%,/,9
C=CCOc1c(Cl)cc(CNc2ccc3[nH]c(=O)[nH]c3c2)cc1OC,-23%,?,-26%,13µM*,8%,0
CCN(CC)C(=O)Oc1cc2c(-c3cc4cccc(OC)c4o3)cc(=O)oc2cc1C,7%,23µM*,-11%,16µM*,2%,-11
Cn1cc([N+](=O)[O-])c(C(=O)Nc2ccc3c(C(F)(F)F)cc(=O)oc3c2)n1,?,2%,-22%,1%,4%,-95*
CC(C)OP(=O)(OC(C)C)C(Nc1ccc([N+](=O)[O-])cc1)c1cccc([N+](=O)[O-])c1 (stereo unspecified),-29%,18µM*,-40%,?,6%,-6
COc1ccc(-c2cc(C(=O)N3CCN(c4ccccc4OC)CC3)c3cc(C(C)C)ccc3n2)cc1,-3%,21µM*,-10%,23µM*,3%,/
CC1C(=O)OC2C1CC[C@@]1(C)C=CC(=O)[C@@]3(C)O[C@@]213 (stereo partly specified),/,?,/,?,11%[56.1 µM],/
c1ccc2c(c1)Sc1ccccc1N2C[C@@H]1CN2CCC1CC2,/,-3%,/,-5%,/,/
O=C(c1cc(C(=O)NCc2ccccc2)c(=O)n(Cc2ccccc2)c1)c1cc(Cl)ccc1O,?,8.2µM*,0%,7.3µM*,3%,-3
Cc1cc(N(CCCl)CCCl)ccc1/C=N/N=C(\N)c1cnccn1,8%,12µM*,-91%,7.3µM*,/,-55*
CCOC(=O)C1(CCc2ccccc2)CCN(C2CCSCC2)CC1,2%,6.5µM*,-13%,8.2µM*,3%,-18
CC1(C)N([O])C(c2ccc(C(=O)O)cc2)=[N+]([O-])C1(C)C,2%,-25%,4%,16%,/,/
COC(C)(C)C,/,/,/,/,12%,/
FC(F)(F)c1ccc2c(c1)N(CCCN1CCN(CCCl)CC1)c1ccccc1S2,?,8.2µM*,-76%,8.2µM*,9%,-116*
O=[N+]([O-])c1ccc(N2CCCC(C(F)(F)F)C2)c2ccncc12 (stereo unspecified),?,9.2µM*,-1%,13µM*,14%,18
COc1ccc(-n2c(O)c(/C=C3\C=Nc4ccc(Br)cc43)c(=O)[nH]c2=O)c(OC)c1,?,?,-55%,?,/,-96*
c1ccc(C(c2ccccc2)N2CCN(c3ccc4ccccc4n3)CC2)cc1,3%,?,-2%,?,?,0
COc1cccc2c1C13CC[N+]4(CC5CC5)CO[C@]1(CCC(=O)C3)C4C2,/,-12%,/,3%,0%,/
CN1CCc2cc(O)cc3c2[C@H]1Cc1ccc(O)c(O)c1-3,7%,2.6µM*,-15%,1.6µM*,/,-17
C[C@H]1C=CC(=O)O[C@H]1c1ccccc1,?,?,-25%,?,4%,-105*
O=C1c2ccccc2-c2c1nc1c([n+]2[O-])CCCC1,15%,?,-42%,12µM*,2%,8
SMILES,TGFb SMAD3 inh,TDP1 cell noCPT,HepG2 tox,TDP1 cell CPT,TDP1 block,IL-1B inflam inh
CCN(CC)C(=O)N[C@H]1C=C2c3cccc4[nH]cc(c34)C[C@@H]2N(C)C1,/,/,/,/,16%[21 µM],/
Cc1ccc(-c2cc(-c3ccc(C)cc3)[n+](-c3ccc(C(=O)[O-])cc3)c(-c3ccc(C)cc3)c2)cc1,-13%,?,-28%,?,3%,21
COc1ccccc1CN1CCN(Cc2ccc(Cl)cc2)CC1,0%,21µM*,-6%,-20%,-2%,-3
CCN1CCN(P2(=O)C=C(c3ccccc3)OC(c3ccccc3)=C2)CC1,17%,-24%,-32%,-48%,4%,-21
COc1ccc(C2/C=C\CN(C(=O)Oc3ccc(C(F)(F)F)cc3)CC(=O)N2Cc2ccc(F)cc2)cc1 (stereo unspecified),?,?,-32%,?,4%,53
CC[C@]1(c2cccc(O)c2)CCCCN(C)C1,/,/,/,/,9%[21 µM],/
CCOc1c(Cl)cc(CNC(C)C(O)c2ccccc2)cc1OC (stereo unspecified),-13%,-12%,6%,-12%,-1%,-6
COC(=O)C1=C(c2ccc(F)cc2OCc2ccccc2)C[C@@H]2CC[C@H]1N2C(=O)NC1CCN(Cc2ccccc2)CC1,?,23µM*,-32%,8.2µM*,3%,?
COC(=O)C1=C(N)Oc2cc(C)oc(=O)c2C12C(=O)Nc1ccccc12 (stereo unspecified),7%,16µM*,24%,?,3%,10
C=CCc1ccc(OCCn2nnc3ccccc32)c(OC)c1,2%,8.2µM*,-7%,10µM*,/,25
O=c1c2ccccc2nc(/C=C/c2ccccc2)n1-c1ccccc1O,0%,23µM*,-1%,-11%,/,/
Cc1ccc(C(C)C)c(OCCn2c(=O)oc3ccccc32)c1,?,?,-35%,29µM*,-11%,-3
COc1ccc(C[C@@H]2c3cc(O)c(OC)cc3CCN2C)cc1O,0%,0%,-9%,-22%,3%,7
CN(N=Cc1ccc([N+](=O)[O-])cc1)c1ccccn1,-1%,?,-3%,?,/,-58*
CCOC(=O)c1ccccc1C(=O)OCC,40%,0%,-7%,4%,-2%,21
Cc1cccc(OC(C)C(=O)NCC2(N(C)C)CCCCC2)c1C (stereo unspecified),6%,-26%,6%,-24%,-3%,/
Cc1ccsc1C(=O)C1CCCN(Cc2ccccc2O)C1 (stereo unspecified),14%,?,0%,-21%,-1%,-18
CCC(C)(C)n1nnnc1C(c1cccc(C#N)c1)N1CCN(c2cc(C)ccc2C)CC1 (stereo unspecified),12%,23µM*,-1%,16µM*,2%,24
CC[C@H](C)[C@H](NC(=O)CN)C(=O)N[C@@H](CC(C)C)C(=O)NCC(=O)N[C@@H](Cc1ccccc1)C(=O)N[C@H](C(=O)N[C@@H](Cc1ccccc1)C(=O)N[C@H](C(=O)N[C@@H](CC(C)C)C(=O)O)[C@@H](C)O)C(C)C,/,/,/,/,6%,/
